Our source for the growth values is PubChem BioAssay (NCI).

SMILES strings stand for the structures. The panel holds about 83,000 compounds, 20% with a hit somewhere; the sample as a whole holds those more often.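 Cells were grown in 96-well plates and exposed to the test compound at a single concentration for 48 hours; results are reported as percent growth, with values below 10 considered active.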 Values without a mark were called inactive. The source made the active and inactive calls.

In the assay the test system is MDA-MB-468 breast. Description: NCI-60 one-dose screen, 48 h (100 = growth as untreated, 0 = no growth, -100 = all killed). As to conditions: 10 µM unless noted.
With `CC(=O)OCC1OC(OC2=C(CC=C(Cl)Cl)C(=O)c3ccccc3C2=O)C(OC(C)=O)C(OC(C)=O)C1OC(C)=O` (centres undefined), the growth was -61.7% (active).
As for `CCc1cc(C)cc(O)c1`, the figure is 94.7%; as for `Nc1nc(-c2cccc([N+](=O)[O-])c2)c(N=Nc2cccc(Cl)c2)s1`, 11.5%; as for `Cn1cc(-c2csc(-c3cn(C)c4ncccc34)n2)c2ccccc21`, 18%.
As for `C[C@@H]1N=C(c2ccc(Cl)cc2Cl)Nc2nc3ccccn3c2C1=O`, the figure is 53.9%.
As for `COc1ccc(C2CC(c3cccc(Nc4nc(Cl)nc5cc(OC)c(OC)cc45)c3)=Nc3c(N)nc(N)nc3N2)cc1` (centres undefined), the figure is 92.3%; as for `C#CC(=O)Nc1cccc2c1cc(C)n2-c1nc2c(c(NCc3ccccc3)n1)CCCC2`, -63.3% (active); as for `COc1ccc(N2CCN(C(=O)c3sc4nc(C)c(Br)c(C)c4c3N)CC2)cc1`, 109%.
Turning to `Cc1nc2ccccc2n1-c1ncnc2c1CC(C)c1ccccc1N2C` (centres undefined), the growth was 80.9%.
As for `Cc1nnc(-c2cc3c(ccc4ccccc43)oc2=O)c2cn(-c3ccc(Cl)cc3)nc12`, the figure is 96.4%; as for `Fc1ccc(/C=C/c2cc(/C=C/c3ccc(F)cc3)n(-c3cc(F)cc(F)c3)n2)cc1`, 108%.
As for `O=c1ccc2ccccc2o1`, the figure is 114%.
As for `CCOC(=O)c1c(NS(=O)(=O)c2ccc(C)cc2)sc2c1CCC1(C2)OCCO1`, the figure is 87.6%.
On to `COc1cccc(-c2nc(-c3ccc(NC(=O)c4ccccc4)cc3)[nH]c2-c2ccnc(Br)c2)c1`, for which the growth was 28.8%.
